Compound activity (PubChem)
Pf growth 48h: P. falciparum growth inhibition at 48 hours (one generation); AID 504832; 310,000 compounds, 5.9% hits; P. falciparum luciferase growth in erythrocytes, 48 h; Potency, µM (doses to about 28.7 µM), for inactives: at the highest dose activity change, negative = inhibition, hits mostly inhibitors; further: on the % scale 0 is the no-effect control and ±100 the full control effect
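Erythrocytes infected with P. falciparum carrying an integrated firefly luciferase reporter (2% hematocrit, 0.1% parasitemia final) were exposed to compounds in RPMI 1640 with 0.5% Albumax at 37 C, 5% CO2. Growth inhibition was scored as reduced luminescence.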
HCV inhibitor: blocks hepatitis C virus; Huh7.5.1 HCVcc-Cre infection, luciferase reporter, 44 h; Potency, µM (doses to about 41.8 µM), for inactives: at the top dose activity change, negative = inhibition, actives largely listed as inhibitors; 340,000 compounds, 3.4% hits; further: on the % scale 0 is the no-effect control and ±100 the full control effect
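Infectious HCV cell culture screen: compound-treated cells (1,000/well, pre-plated 4 h) are infected with HCVcc-Cre at roughly 0.5 moi and grown 44 h. Infection is quantified by luciferase signal after 15 min substrate incubation at room temperature.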
VACV mCherry inh: vaccinia inhibition (mCherry reporter); 310,000 compounds, 0.63% hits; AID 720579; Potency, µM (highest dose often 36.5 µM), for the others: at the top dose activity change, negative = inhibition, usual class: inhibitors; Vaccinia virus mCherry reporter infection, fluorescence; calls by dose curve; tested in A549 cells; further: on the % scale 0 is the no-effect control and ±100 the full control effect; nearly all actives have a fitted effect of over 35% in size
Vaccinia Venus: vaccinia inhibition (Venus reporter); 330,000 compounds, 0.46% hits; Vaccinia virus Venus reporter expression, fluorescence; AID 720580; Potency, µM (titrated, usually from 36.5 µM), without a hit: at the top dose activity change, negative = inhibition, usual class: inhibitors; calls by dose curve; tested in A549 cells; further: on the % scale 0 is the no-effect control and ±100 the full control effect; nearly all actives have a fitted effect of over 30% in size
Pf growth 96h: inhibits malaria parasite growth, 96 h; P. falciparum luciferase reporter growth, 96 h; Potency, µM (titrated, usually from 28.7 µM), without a hit: at the highest dose activity change, negative = inhibition, actives largely listed as inhibitors; 320,000 compounds, 6.9% hits; further: on the % scale 0 is the no-effect control and ±100 the full control effect
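Luminescence readout: decreased luciferase signal marks inhibited growth of reporter-expressing P. falciparum in infected red cells (2% hematocrit, 0.05% parasitemia final), exposed to compound two generations (96 h, 37 C, 5% CO2).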
NS1 inh: influenza NS1 inhibition. Potency, µM (doses to about 46.1 µM), inactives show top-dose activity, positive = more growth. 270,000 compounds, 0.4% hits; calls by dose curve; further: actives are rising curves; nearly all actives have a fitted effect of over 50% in size
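In this qHTS, NS1 from influenza A is expressed in budding yeast, where it slows growth. Cells are switched from glucose to 2% galactose medium (pH 6.0, -URA), treated with compound, and growth recovery is read at OD600.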
Numbers without * were called inactive; i = inactive; ? = inconclusive; . = no result given; [ ] = remark or other dose. In the library only some 11% were active in any assay of this set; here they are far more common. Unless noted, the call rests on the fitted dose curve; in most records, active means well fitted inhibition curve with a large enough effect; inconclusive means small, poorly fitted or top-dose-only effect, or another doubt; inactive means no such curve, though single readings can be large or run the other way. Potency means the concentration at half of the fitted maximal effect.

SMILES	Pf growth 48h	HCV inhibitor	VACV mCherry inh	Vaccinia Venus	Pf growth 96h	NS1 inh
Cc1cc(C)c2cc(C(=O)Nc3ccc(C)c(F)c3)[nH]c2c1	12µM*	?	i	-18%	?	-4%
Cc1ccc2nc(N(CCCN(C)C)C(=O)c3ccco3)sc2c1	37%	10µM*	-4%	3%	-9%	.
CCOc1ccccc1NC(=O)C(=O)Nc1ccc2nc3n(c(=O)c2c1)CCCCC3	.	.	-27%	-24%	.	.
CCc1ccc(C(=O)CSc2nc3ccccc3c(=O)[nH]2)cc1	.	1%	.	.	10µM*	-5%
Cc1cccc(OCCCC(=O)Nc2ccc(S(=O)(=O)Nc3onc(C)c3C)cc2)c1C	-12%	13%	.	12%	-10%	-38%
Cc1cc(Cl)ccc1OCC(=O)Nc1ccncc1	0%	13µM*	.	.	?	-82%
Cc1cc(Nc2ccc(C)c(F)c2)n2ncnc2n1	1.5µM*	19%	.	.	34%	0%
COc1ccc(-c2nc(CCl)cs2)cc1OC	11%	11µM*	-2%	-23%	?	.
O=C(Nc1nc(-c2ccc3ccccc3c2)cs1)C1CCN(S(=O)(=O)c2cccs2)CC1	?	?	-4%	-11%	?	21%
CS(=O)(=O)NCCOc1ccc(S(=O)(=O)NCCOc2ccccc2)cc1	10µM*	6%	-1%	-6%	31%	.
COCCn1nnnc1C(c1cc2cc(OC)ccc2[nH]c1=O)N1CCC(Cc2ccccc2)CC1 (stereo not drawn)	12µM*	5%	.	.	-5%	-46%
CCc1sc(C(=O)NCc2ccco2)cc1C	-2%	-10%	i	-12%	15%	-3%
CCOc1ccccc1CNC(=O)c1[nH]c2ccccc2c1Sc1ccccc1	.	.	-8%	-15%	.	.
CCOC(=O)c1ccc(NC(=O)C(=O)NCc2ccccn2)cc1	25%	5%	-13%	2%	19%	-6%
NS(=O)(=O)c1ccc(CCNC(=O)c2ccc([N+](=O)[O-])s2)cc1	?	?	11µM*	?	?	3%
N#Cc1nc(Cc2ccccc2)oc1NCCCn1ccnc1	?	-11%	-13%	-9%	1%	3%
COc1ccc(OCC(=O)Nc2ccc(N3CCN(C(=O)c4ccco4)CC3)cc2)cc1	0%	-12%	i	10%	20%	1%
CCCN1Cc2cccc(C(=O)NC(CC(=O)OCC)c3ccc(C)cc3)c2C1=O (stereo not drawn)	?	6%	?	-7%	0%	.
Cc1ccc(C)c(NC(=O)c2cc(-c3ccccc3)nn2-c2ccccc2)c1	?	11µM*	-27%	-19%	?	-8%
CCOC(=O)C1CCN(C(=O)C2CCN(S(=O)(=O)N3CCC4(CC3)OCCO4)CC2)CC1	2%	4%	-11%[7.34 µM]	-6%[7.34 µM]	5%	-10%
COc1ccc(S(=O)(=O)NCC2CCC(C(=O)NCc3cccnc3)CC2)cc1 (stereo not drawn)	5%	2%	-2%	6%	-4%	.
O=C(Nc1cccc(-n2cnnn2)c1)C1CCCN(C(=O)Cc2cccc(Cl)c2)C1 (stereo not drawn)	.	.	-7%	-3%	.	.
CCOc1ccc(CCN2C(=S)N([C@@H](CC(C)C)CN3CCCC3CN3C(=S)NC[C@@H]3CC(C)C)C[C@@H]2Cc2ccccc2)cc1 (stereo partly drawn)	.	5.6µM*	i	-18%	.	.
COc1ccc(Br)cc1C(=O)Nc1cccc(NC(=O)c2ccco2)c1	-17%	?	i	-25%	-27%	4%
COc1cc(OC)cc(C(=O)Nc2sc3c(c2C(N)=O)CCC3)c1	48%	2µM*	?	?	46%	1%
SMILES	Pf growth 48h	HCV inhibitor	VACV mCherry inh	Vaccinia Venus	Pf growth 96h	NS1 inh
CCOC(=O)Cn1c(S(=O)(=O)Cc2cccc(F)c2)nc(-c2ccccc2)c1-c1ccccc1	8.3µM*	?	.	.	5.9µM*	?
O=C(N/N=C/c1cc(Br)c(O)c(Br)c1O)c1ccc2c(c1)OCCO2	?	?	?	?	-14%	-25%
Cc1ccc(C)c(CN2CCC(CNC(=O)Nc3ccc(Cl)cc3)CC2)c1	7%[0.00184 µM]	-6%	i	-13%	?	-34%
COc1ccc(-n2c(SCC(=O)NCc3cccs3)nc3[nH]ncc3c2=O)cc1	?	4%	i	-12%	0%	.
COc1ccc(C(=O)N2CCN(C3CCC(c4ccccc4)CC3)CC2)cc1OC (stereo not drawn)	?	?	.	.	9.3µM*	-9%
CC1CCN(c2cc(=O)n(C3CCCCC3)c(=O)[nH]2)CC1	3%	9%	-10%	-13%	2%	6%
Cc1cc(C)c(NC(=O)/C(=C/c2ccccc2)c2ccccc2)c(C)c1	4.1µM*	5%	i	-21%	14%	-16%
CC1(C)Cc2c(c(N3CCOCC3)nc3sc4c(NCCN5CCOCC5)nnnc4c23)CS1	?	11µM*	.	.	?	-1%
Cc1cc(=O)[nH]c(SCn2nnc3ccccc3c2=O)n1	.	6%	i	-6%	25%	0%
COc1cccc(NC(=O)C(=O)NCC(c2ccco2)N2CCc3ccccc3C2)c1 (stereo not drawn)	12µM*	?	-1%	-21%	?	.
CC1(C)CC(=O)C2=C(C1)N(c1ccccc1)C(N)=C(C#N)C2c1cccnc1 (stereo not drawn)	?	34%	-19%	-2%	13µM*	-8%
COc1cc(NC(=O)Nc2cccc(Cl)c2)c(OC)cc1NC(=O)CN1CCCCC1	?	?	.	?	15%	12%
COc1cccc(Nc2nc(-c3sc(N)nc3C)cs2)c1	?	?	i	5%	.	-82%
Cc1cccc(/C(N)=N/OC(=O)COc2ccc(Cl)cc2)c1	?	-11%	.	.	2.9µM*	.
Cc1ccc(C(=O)NCC(=O)Nc2ccc(F)c(F)c2F)cc1	0%	7%	.	.	49%	0%
CCN(CC)c1ccc(NC(=O)c2ccccc2F)cc1S(=O)(=O)Nc1ccccc1OC	4.7µM*	?	-4%	-14%	10µM*	-5%
Cc1ccc(CO/N=C/C2=C(Cl)c3ccccc3CC2)cc1	9%	0%	.	-9%	-7%	11%
CCOc1ccc(-n2c(N)c(-c3nc4ccccc4n3C)c3nc4ccccc4nc32)cc1	3%	24%	-11%	-8%	2.9µM*	14%
